# Bioassay records: PubChem, National Center for Advancing Translational Sciences (NCATS)
# TDP1 cell CPT: growth inhibition of DT40 Tdp1-/-;hTDP1 cells with camptothecin (screen for TDP1 inhibitors) | chicken DT40 Tdp1-/-;hTDP1 cells + 20 nM CPT, ATP luminescence, 48 h | Potency, µM (series often up to 46.2 µM), without a hit: at the highest dose activity change, negative = growth inhibition, actives largely listed as inhibitors | 420,000 compounds, 12% hits; further: potency means the concentration at half of the fitted maximal effect; on the % scale 0 is the no-effect control and ±100 the full control effect; nearly all actives have a fitted effect of over 55% in size
#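 Cell growth measured by CellTiter-Glo luminescence after a minimum 48 h, 37 C compound exposure with 20 nM CPT in Tdp1-knockout DT40 cells stably expressing hTDP1, seeded 400/well; qHTS titration format.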
# IL1B secr inh: inhibitors of inflammasome signaling (IL-1 beta secretion); THP-1 LPS/ATP IL-1B secretion, AlphaLISA, 16 h; hits give low values; activity change, % at 57.5 µM; 360,000 compounds, 4.7% hits; AID 743279; in the data active means activity change below about -50%; inconclusive means mostly about -30% to -49%; further: on the % scale 0 is the no-effect control and ±100 the full control effect
#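 Secreted IL-1B measured by AlphaLISA bead assay after 16 h compound exposure of THP-1 cells; compounds (final up to 57.5 uM) added 1 h before LPS (250 ng/mL) and ATP (1.25 mM) stimulation; lower signal means less secretion.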
# Chronic BCR inh: chronic active BCR signaling inhibition. ABC-DLBCL IkBa-CBG/CBR reporter, luminescence ratio, 4 h. AID 493014. 340,000 compounds, 0.05% hits. Potency, µM (highest dose often 46.1 µM), inactives show at the top dose activity change, negative = inhibition, most hits filed as inhibitors; active means well fitted inhibition curve with a large enough effect in the signal ratio, with a control signal flat, not every such curve was filed as active; inconclusive means small, poorly fitted or top-dose-only effect, or effect the other way, or a change in a side signal; the % refers to the signal ratio;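 further: potency means the concentration at half of the fitted maximal effect; plate controls were basal doxycycline-induced cells for no effect and cells given 10 µM MG132 for full effect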
#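 Doxycycline induced both beetle luciferases in TMD8 lymphoma cells; IKK-driven degradation limits the IkappaBalpha-fused green signal, while red luminescence normalises for cell number and nonspecific effects. Compounds tested up to 46 uM, 4 hrs.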
# TDP1 cell noCPT: qHTS for Inhibitors of human tyrosyl-DNA phosphodiesterase 1 (TDP1): qHTS in cells in absence of CPT; 420,000 compounds, 15% hits; AID 686978, 2013; DT40 Tdp1-/- hTDP1 cells, no CPT, ATP luminescence, 48 h; Potency, µM (highest dose often 46.2 µM), for inactives: at the highest dose activity change, negative = growth inhibition, hits mostly inhibitors; further: potency means the concentration at half of the fitted maximal effect; on the % scale 0 is the no-effect control and ±100 the full control effect; nearly all actives have a fitted effect of over 55% in size
#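 Camptothecin absent (DMSO only). Human TDP1-complemented DT40 knockout cells, 400 cells/well, 37 °C for minimum 48 hr; ATP measured via CellTiter-Glo, 30 min dark incubation, luminescence.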
# MCF10A rerep: induces DNA re-replication in MCF 10a normal breast cells; MCF 10A DNA re-replication, Hoechst nuclear intensity, 48 h; Potency, µM (top dose mostly 46.1 µM), for inactives: at the top dose activity, positive = re-replication, usual class: activators; 350,000 compounds, 2.9% hits; further: potency means the concentration at half of the fitted maximal effect; % of control where 0% means no effect; nearly all actives have a fitted effect of over 50% in size
# SW480 rereplic: induces DNA re-replication in SW480 colon adenocarcinoma cells; AID 624297; SW480 DNA re-replication, Hoechst DNA content imaging, 48 h; 340,000 compounds, 1.8% hits; Potency, µM (titrated, usually from 46.1 µM), for inactives: at the top dose re-replication activation, actives largely listed as activators; further: potency means the concentration at half of the fitted maximal effect; % of control where 0% means no effect; nearly all actives have a fitted effect of over 55% in size
#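 Per well, 250 cells were exposed to pinned compound for 48 hr. Nuclear DNA was visualised with Hoechst (40 min, 37 C) and total object intensity recorded by fluorescence scanning.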
# Starred values were filed as active, the others as inactive; ? = inconclusive; . = no result shown; ! = not active in a repeat; [ ] = another dose, or the depositor's remark. Sampled rows, rich in hits. Any-hit rate of the full collection: about 19%. Unless noted, the call rests on the fitted dose curve; in most records, active means well fitted curve in the direction sought with a large enough effect; inconclusive means small, poorly fitted or top-dose-only effect, or another doubt; inactive means no such curve, though single readings can be large; an effect the other way counts as inactive or inconclusive.
SMILES,TDP1 cell CPT,IL1B secr inh,Chronic BCR inh,TDP1 cell noCPT,MCF10A rerep,SW480 rereplic
CC(=O)C1=CN(Cc2ccccc2)CCC1=O,-1%,26,.,-8%,-14%,-8%
CCCCCCNC1=NCCS1,-5%,9,1%,1%,-1%,5%
Cc1cc(O)c(NC(=O)c2cc([N+](=O)[O-])ccc2Cl)cc1C,?,-84*,?,-27%,?,?
COc1ccccc1-c1c(C)nn2c(-c3ccccc3)cc(-c3ccccc3)nc12,-5%,.,.,-26%,.,.
Cc1cc2nc(-c3ccccc3)c(Cc3cccc(F)c3)n2c(C)c1Br,?,0,.,16µM*,.,.
CCOC(=O)c1cc2c(ccn2C)n1CC(=O)N(Cc1ccccc1)c1ccccc1,23µM*,-72*,2%,?,?,?
Cc1cc(Br)ccc1NC(=O)CCNS(=O)(=O)c1cccc2nonc12,-26%,.,.,?,.,.
O=[N+]([O-])c1ccc(NCCCc2ccccc2)cc1,?,-18,.,18µM*,.,.
Cc1ccc(C(=O)NC2CCN(S(=O)(=O)c3ccccc3F)CC2)cc1,-31%,-10,-1%,-20%,?,?
COc1ccc(NC(=O)Nc2cccc(OCc3cc(=O)n4cccc(C)c4n3)c2)c(OC)c1,?,.,.,13µM*,.,.
O=c1cc(-c2ccc(O)cc2)oc2c1ccc1ccccc12,-23%,-59*,8%,-18%,-2%,11%
CCCCN(CC)CCCNC(=O)C1CCN(c2ncnc3c2sc2cccc(F)c23)CC1,18µM*,-97*,10%,29µM*,?,?
CCOc1ccc(NC(=O)Cn2nc3c(cc2=O)CC(C)CC3)cc1 (centres undefined),7%,.,.,-9%,.,.
COc1ccc(N2CCN(C(c3ccccc3)c3nnnn3Cc3ccccc3)CC2)cc1 (centres undefined),?,.,.,16µM*,.,.
COc1ccc2cc3c(N)nn(C(=O)c4ccc(F)cc4)c3nc2c1,?,?,?,10µM*,?,?
C[C@H](O)[C@@H]1CN2CCc3c([nH]c4ccccc34)[C@@H]2C[C@@H]1N(C)C(=S)Nc1ccc(C#N)cc1,?,-22,.,?,.,.
O=C([C@H]1O[C@@H](n2ccc(=O)[nH]c2=O)[C@H](O)[C@@H]1O)N1CCC(F)(F)CC1,0%,20,.,5%,.,.
CCn1c(=O)cc(OCC(=O)N(C)c2cc(Cl)ccc2C)c2ccccc21,21µM*,.,.,23µM*,.,.
Cc1cc(C)cc(NC(=O)CCC(=O)N2CCSc3ccccc32)c1,?,3,?,18µM*,?,?
C=CC[C@@H](CC(=O)N(CCO)Cc1ccccc1)C(=O)N[C@H](C)COC(=O)[C@@H](CC=C)Cc1ccc(F)cc1,?,-2,?,?,?,0%
CCOC(=O)[C@]12CCC=C1N(CCC1=CCCCC1)C(=O)[C@H](CC(=O)NCc1cccs1)C2,?,-1,.,?,.,.
CCc1nc2c(OCCOc3ccc(F)cc3)cccn2c1N(C=O)Cc1ccccc1,21µM*,-59*,.,?,.,.
CC[n+]1c(C)sc2cc(C)ccc21,3.7µM*,60,?,3.7µM*,-5%,1%
COc1ccc(C(C)=O)cc1CSc1nc2ccccc2c(=O)n1-c1ccccc1,?,0,?,?,23%,0%
O=C(CC1CC2CCC1C2)N1CCN(S(=O)(=O)c2ccc(F)cc2)CC1 (centres undefined),-47%,37,.,-44%,.,.
SMILES,TDP1 cell CPT,IL1B secr inh,Chronic BCR inh,TDP1 cell noCPT,MCF10A rerep,SW480 rereplic
COc1cc(-c2nc3cnccn3c2Nc2ccc(C(C)C)cc2)ccc1O,9.2µM*,-81*,?,8.2µM*,1%,1%
COc1ccc(OCC(=O)Nc2ccc(NC(=O)c3cccs3)c(OC)c2)cc1,1%,-2,-8%,-14%,-1%,-2%
Cn1cnc2c(=O)sc3ccccc3c21,-15%,21,.,?,1%,3%
O=C(c1ccc(-n2cncn2)c([N+](=O)[O-])c1)N1CCN(S(=O)(=O)c2ccc(F)c(F)c2)CC1,-25%,11,9%,?,4%,?
O=C(Nc1ccccn1)c1cccs1,18µM*,6,.,26µM*,1%,-6%[9.22 µM]
COC(=O)CN1C(=O)C(O)(CC(=O)c2ccc(C)cc2)c2cc(Br)ccc21 (centres undefined),?,26,5%,-2%,20%,-7%
CC(O)CNc1nc(NCc2ccccc2)c2cnn(C)c2n1 (centres undefined),-3%,-10,-13%,-21%,16%,9%
O=c1[nH]nc(Cc2ccccc2)c2ccccc12,7.3µM*,15,?,-28%,?,-5%
CSc1cccc(NC(=O)C2CCN(S(=O)(=O)c3ccc4c(c3)NC(=O)CO4)CC2)c1,?,?,?,?,7%,-3%
O=C(c1cc(COc2ccc(F)cc2Cl)on1)N1CCc2sccc2C1,?,?,?,4%,3%,2%
CCOC(=O)c1c(C)oc2nc(C)nc(N(C)Cc3ccccc3)c12,18µM*,.,.,23µM*,.,.
CC(C)OCCc1cccc[n+]1[O-],-21%,17,.,-3%,.,.
O=C1CCC/C1=c1\s/c(=C/c2cccnc2)c(=O)n1-c1ccccc1,?,-73*,.,?,3%,-11%
Nc1nc2ccccc2n1/N=C/c1ccc(-c2ccccc2)o1,?,-29,?,16µM*,?,?
CCC(C)C(=O)Nc1ccc([N+](=O)[O-])cc1OC (centres undefined),-4%,-27,?,-1%,-29%,1%
